Test results reported in publication PMC7862700, “An all-to-all approach to the identification of sequence-specific readers for epigenetic DNA modifications on cytosine”.

Experiments:
Test in all cases: DAPPL (digital affinity profiling via proximity ligation, sequencing); 10 mM Tris-HCl pH 7.5, 50 mM NaCl, 1 mM DTT, 4% glycerol, room temperature, 30 min; GST-TFs on glutathione beads, 16-mer random dsDNA library, 0.1% formaldehyde crosslink after washing; high values mean tight binding
Details in all cases: protein: recombinant; tags: N-terminal GST; dsDNA, one strand shown
FLI1 = target: T1, FLI1 (Homo sapiens, UniProt Q01543 1-452)
T1 sequence: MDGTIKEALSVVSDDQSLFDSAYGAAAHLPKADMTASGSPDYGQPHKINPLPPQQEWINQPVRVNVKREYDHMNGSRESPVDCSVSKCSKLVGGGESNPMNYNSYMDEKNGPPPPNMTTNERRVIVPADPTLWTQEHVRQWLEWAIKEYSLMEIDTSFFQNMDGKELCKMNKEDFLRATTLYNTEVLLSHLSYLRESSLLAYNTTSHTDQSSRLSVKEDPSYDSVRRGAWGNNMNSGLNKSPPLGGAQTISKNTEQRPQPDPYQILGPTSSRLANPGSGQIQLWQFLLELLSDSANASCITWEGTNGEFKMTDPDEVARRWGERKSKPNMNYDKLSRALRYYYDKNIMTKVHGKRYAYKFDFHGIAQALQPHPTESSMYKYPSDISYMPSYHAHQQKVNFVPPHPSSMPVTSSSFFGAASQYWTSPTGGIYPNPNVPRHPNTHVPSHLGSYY
Method in brief: (§1)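 After expression in yeast as GST fusions, human transcription factors were bound to glutathione beads, DNA-barcoded and mixed with a tag-only sample. The pools were incubated with 200 nmole of a 16-mer random double-stranded DNA library in Tris/NaCl/DTT/glycerol buffer (30 min, room temperature), washed and crosslinked with 0.1% formaldehyde. Proximity ligation with BsaI/T4 ligase ran for 1 h at 37 °C, before PCR amplification and sequencing on an Illumina NextSeq500. Binding signal is a hexamer's read frequency for a factor divided by its frequency for the tag-only sample.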

ELK1 = target: T2, ELK1 (Homo sapiens, UniProt P19419 1-428)
T2 sequence: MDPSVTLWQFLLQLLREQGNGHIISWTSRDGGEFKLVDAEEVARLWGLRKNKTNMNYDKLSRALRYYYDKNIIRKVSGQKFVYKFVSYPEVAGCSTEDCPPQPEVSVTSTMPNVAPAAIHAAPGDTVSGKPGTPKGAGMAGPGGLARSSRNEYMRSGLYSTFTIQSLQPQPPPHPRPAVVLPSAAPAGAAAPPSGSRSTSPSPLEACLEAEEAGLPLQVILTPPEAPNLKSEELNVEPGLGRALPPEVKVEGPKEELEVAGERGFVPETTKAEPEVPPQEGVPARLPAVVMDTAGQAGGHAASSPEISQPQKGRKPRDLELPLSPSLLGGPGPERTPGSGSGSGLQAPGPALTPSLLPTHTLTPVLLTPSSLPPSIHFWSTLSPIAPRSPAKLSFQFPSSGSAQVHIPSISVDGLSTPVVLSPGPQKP
Method in brief: as §1

GABPA = target: T3, GABPA (Homo sapiens, UniProt Q06546 1-454)
T3 sequence: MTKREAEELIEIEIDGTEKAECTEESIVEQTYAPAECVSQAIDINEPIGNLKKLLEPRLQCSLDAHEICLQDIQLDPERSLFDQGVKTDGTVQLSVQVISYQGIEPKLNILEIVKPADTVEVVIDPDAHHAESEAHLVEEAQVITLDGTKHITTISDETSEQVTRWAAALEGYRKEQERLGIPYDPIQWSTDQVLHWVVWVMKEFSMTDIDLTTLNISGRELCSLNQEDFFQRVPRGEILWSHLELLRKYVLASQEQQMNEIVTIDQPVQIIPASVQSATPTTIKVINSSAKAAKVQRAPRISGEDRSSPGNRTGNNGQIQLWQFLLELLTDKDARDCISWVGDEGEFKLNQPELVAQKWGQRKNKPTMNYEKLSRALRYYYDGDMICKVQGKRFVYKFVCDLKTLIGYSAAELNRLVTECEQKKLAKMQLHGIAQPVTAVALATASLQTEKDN
Method in brief: as §1

ERG = target: T4, ERG (Homo sapiens, UniProt P11308 1-479)
T4 sequence: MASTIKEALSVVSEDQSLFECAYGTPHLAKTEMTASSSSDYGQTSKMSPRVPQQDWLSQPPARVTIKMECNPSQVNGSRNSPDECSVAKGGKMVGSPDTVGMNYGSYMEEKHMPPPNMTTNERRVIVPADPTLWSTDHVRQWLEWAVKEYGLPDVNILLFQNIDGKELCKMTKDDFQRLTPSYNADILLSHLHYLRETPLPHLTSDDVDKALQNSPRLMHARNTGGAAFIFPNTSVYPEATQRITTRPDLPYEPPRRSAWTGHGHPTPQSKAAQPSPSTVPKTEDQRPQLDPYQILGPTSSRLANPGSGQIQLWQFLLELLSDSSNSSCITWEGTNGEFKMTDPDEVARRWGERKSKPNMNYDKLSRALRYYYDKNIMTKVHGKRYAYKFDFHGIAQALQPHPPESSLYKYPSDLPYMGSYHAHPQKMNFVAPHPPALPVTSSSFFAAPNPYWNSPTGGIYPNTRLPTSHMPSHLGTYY
Method in brief: as §1

ELF1 = ELF1 (Homo sapiens, UniProt P32519 1-619)
Sequence of ELF1 (P32519 whole entry): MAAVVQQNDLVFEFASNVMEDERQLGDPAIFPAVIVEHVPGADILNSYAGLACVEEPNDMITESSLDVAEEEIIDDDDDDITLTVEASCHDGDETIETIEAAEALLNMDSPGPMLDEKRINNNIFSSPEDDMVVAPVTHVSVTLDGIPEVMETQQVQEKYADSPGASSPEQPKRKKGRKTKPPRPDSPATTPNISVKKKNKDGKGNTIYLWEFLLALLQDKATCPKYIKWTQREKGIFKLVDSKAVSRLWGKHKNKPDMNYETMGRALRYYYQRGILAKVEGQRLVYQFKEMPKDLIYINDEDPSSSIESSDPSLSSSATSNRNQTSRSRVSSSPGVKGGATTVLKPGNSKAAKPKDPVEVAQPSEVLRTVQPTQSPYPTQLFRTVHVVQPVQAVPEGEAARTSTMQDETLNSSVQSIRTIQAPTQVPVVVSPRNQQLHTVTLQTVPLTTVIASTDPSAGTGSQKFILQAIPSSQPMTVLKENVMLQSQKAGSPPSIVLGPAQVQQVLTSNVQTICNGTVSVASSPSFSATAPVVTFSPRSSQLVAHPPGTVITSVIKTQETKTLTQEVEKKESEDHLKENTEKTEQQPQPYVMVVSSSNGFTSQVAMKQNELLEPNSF
Method in brief: as §1

EHF = target: T5, EHF (Homo sapiens, UniProt Q9NZC4 1-300)
T5 sequence: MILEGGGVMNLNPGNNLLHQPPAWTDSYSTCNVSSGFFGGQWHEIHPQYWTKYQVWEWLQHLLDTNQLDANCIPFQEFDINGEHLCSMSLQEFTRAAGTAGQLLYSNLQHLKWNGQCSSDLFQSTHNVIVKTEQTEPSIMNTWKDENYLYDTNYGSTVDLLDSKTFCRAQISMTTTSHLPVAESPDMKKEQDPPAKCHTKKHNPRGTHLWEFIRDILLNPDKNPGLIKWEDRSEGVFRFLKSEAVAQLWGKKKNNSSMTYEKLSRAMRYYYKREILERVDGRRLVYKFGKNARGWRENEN
Method in brief: as §1

SPI1 = SPI1 (Homo sapiens, UniProt P17947 1-270)
Method in brief: as §1

SPIB = SPIB (Homo sapiens, UniProt Q01892 1-262)
Sequence of SPIB (Q01892 whole entry): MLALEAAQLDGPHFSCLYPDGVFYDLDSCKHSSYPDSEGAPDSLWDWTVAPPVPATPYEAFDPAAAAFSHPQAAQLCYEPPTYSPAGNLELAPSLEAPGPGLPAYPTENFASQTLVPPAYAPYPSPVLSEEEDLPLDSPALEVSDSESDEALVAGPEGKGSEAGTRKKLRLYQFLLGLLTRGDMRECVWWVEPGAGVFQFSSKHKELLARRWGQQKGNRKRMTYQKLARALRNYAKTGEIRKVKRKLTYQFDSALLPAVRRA
Method in brief: as §1

ELK3 = target: T6, ELK3 (Homo sapiens, UniProt P41970 1-407)
T6 sequence: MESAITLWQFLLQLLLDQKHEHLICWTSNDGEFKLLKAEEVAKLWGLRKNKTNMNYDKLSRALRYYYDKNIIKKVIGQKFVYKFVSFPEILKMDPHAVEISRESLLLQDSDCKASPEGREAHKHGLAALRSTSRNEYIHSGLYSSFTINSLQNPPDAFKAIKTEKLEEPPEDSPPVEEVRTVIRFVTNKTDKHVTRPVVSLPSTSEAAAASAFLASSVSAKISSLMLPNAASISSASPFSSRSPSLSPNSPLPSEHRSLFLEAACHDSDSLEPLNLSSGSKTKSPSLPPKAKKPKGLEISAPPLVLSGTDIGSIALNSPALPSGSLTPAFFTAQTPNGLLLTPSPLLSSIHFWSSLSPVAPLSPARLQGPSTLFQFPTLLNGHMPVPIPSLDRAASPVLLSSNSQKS
Method in brief: as §1

FEV = target: T7, FEV (Homo sapiens, UniProt Q99581 1-238)
T7 sequence: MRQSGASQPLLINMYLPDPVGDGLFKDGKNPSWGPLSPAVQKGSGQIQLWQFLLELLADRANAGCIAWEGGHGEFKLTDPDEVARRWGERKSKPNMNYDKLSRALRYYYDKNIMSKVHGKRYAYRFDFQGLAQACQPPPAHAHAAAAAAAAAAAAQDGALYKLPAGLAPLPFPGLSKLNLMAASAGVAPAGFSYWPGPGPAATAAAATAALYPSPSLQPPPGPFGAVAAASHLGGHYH
Method in brief: as §1

ETV5 = ETV5 (Homo sapiens, UniProt P41161 1-510)
Sequence of ETV5 (P41161 whole entry): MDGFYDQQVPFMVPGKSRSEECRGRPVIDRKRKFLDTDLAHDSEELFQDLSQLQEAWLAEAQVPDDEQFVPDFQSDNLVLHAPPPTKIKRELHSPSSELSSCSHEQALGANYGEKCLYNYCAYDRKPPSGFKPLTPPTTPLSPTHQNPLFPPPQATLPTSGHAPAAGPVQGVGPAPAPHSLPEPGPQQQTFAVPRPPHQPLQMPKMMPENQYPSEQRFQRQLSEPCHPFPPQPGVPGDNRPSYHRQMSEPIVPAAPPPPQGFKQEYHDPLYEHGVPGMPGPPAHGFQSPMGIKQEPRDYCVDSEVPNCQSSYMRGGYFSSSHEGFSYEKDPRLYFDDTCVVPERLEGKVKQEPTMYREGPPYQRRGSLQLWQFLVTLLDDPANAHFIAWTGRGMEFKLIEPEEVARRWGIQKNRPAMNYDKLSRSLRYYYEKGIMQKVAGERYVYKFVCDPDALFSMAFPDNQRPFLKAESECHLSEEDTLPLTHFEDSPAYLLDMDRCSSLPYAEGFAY
Method in brief: as §1

SPIC = target: T8, SPIC (Homo sapiens, UniProt Q8N5J4 1-248)
T8 sequence: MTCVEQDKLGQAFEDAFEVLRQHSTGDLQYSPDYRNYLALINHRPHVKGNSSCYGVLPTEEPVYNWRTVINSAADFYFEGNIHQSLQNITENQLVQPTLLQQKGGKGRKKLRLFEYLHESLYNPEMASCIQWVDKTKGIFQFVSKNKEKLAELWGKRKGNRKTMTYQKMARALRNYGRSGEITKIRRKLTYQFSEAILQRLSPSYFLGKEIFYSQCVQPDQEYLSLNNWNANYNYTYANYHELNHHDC
Method in brief: as §1

ELF4 = ELF4 (Homo sapiens, UniProt Q99607 1-663)
Sequence of ELF4 (Q99607 whole entry): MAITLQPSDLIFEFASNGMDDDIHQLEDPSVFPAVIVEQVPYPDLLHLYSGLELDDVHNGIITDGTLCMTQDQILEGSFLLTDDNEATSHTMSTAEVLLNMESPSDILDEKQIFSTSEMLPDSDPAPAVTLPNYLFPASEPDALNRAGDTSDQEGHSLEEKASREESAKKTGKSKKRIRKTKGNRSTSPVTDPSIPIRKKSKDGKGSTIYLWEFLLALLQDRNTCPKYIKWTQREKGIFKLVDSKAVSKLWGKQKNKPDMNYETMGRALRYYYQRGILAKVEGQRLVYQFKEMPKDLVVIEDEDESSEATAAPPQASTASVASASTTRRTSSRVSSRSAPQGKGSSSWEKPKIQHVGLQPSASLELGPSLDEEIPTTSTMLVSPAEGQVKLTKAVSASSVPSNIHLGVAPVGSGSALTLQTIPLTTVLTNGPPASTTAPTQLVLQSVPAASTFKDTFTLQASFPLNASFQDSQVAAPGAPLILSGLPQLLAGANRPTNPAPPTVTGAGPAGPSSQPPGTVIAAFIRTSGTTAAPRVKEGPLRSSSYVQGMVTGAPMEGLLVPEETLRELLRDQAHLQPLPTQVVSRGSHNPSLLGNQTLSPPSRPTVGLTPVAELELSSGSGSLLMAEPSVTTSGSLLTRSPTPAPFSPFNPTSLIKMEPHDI
Method in brief: as §1

ELK4 = target: T9, ELK4 (Homo sapiens, UniProt P28324-2 1-405)
T9 sequence: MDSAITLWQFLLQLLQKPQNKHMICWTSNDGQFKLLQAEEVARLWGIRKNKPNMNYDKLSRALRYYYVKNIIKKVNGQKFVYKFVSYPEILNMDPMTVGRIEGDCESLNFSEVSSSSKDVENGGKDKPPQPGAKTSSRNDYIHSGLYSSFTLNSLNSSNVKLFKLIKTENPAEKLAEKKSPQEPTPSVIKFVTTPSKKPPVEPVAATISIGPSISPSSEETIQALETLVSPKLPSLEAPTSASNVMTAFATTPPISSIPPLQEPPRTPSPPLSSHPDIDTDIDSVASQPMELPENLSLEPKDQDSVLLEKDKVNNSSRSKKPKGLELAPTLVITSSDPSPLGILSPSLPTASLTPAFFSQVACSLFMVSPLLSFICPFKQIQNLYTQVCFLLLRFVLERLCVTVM
Method in brief: as §1

ETV2 = target: T10, ETV2 (Homo sapiens, UniProt O00321 1-342)
T10 sequence: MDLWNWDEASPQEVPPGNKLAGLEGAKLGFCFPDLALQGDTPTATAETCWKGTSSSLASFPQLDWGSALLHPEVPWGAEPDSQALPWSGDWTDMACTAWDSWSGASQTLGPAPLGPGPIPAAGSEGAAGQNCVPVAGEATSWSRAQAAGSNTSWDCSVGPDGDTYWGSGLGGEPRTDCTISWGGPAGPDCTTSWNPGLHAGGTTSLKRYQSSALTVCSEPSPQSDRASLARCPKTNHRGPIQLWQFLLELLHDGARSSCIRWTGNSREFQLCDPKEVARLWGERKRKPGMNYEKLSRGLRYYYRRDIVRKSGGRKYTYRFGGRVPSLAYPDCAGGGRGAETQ
Method in brief: as §1

ELF3 = target: T11, ELF3 (Homo sapiens, UniProt P78545 1-371)
T11 sequence: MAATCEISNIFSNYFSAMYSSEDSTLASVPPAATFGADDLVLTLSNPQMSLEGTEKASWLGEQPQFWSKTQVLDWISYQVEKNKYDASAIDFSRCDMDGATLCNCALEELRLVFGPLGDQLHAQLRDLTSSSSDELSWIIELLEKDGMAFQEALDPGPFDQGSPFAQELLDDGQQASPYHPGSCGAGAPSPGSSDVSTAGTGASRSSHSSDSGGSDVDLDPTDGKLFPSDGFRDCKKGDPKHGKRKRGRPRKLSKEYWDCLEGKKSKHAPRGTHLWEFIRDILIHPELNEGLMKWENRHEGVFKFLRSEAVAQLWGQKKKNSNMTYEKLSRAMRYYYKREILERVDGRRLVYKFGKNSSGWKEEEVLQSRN
Method in brief: as §1

ETV1 = ETV1 (Homo sapiens, UniProt P50549 1-477)
Sequence of ETV1 (P50549 whole entry): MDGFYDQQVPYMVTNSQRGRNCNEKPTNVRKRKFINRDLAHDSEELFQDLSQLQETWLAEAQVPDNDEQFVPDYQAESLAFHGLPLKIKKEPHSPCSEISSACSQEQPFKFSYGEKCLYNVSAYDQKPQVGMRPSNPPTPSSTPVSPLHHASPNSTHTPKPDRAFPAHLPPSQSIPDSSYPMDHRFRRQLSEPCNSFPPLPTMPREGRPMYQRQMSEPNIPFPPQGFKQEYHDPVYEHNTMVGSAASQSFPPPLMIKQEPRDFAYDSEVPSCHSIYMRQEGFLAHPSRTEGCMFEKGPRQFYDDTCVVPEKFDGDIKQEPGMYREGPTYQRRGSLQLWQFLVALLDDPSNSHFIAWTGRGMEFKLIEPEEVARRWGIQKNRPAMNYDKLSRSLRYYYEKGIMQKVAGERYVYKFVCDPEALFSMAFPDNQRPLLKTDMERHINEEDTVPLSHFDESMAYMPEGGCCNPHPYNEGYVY
Method in brief: as §1

Sequence	binding signal (FLI1)	binding signal (ELK1)	binding signal (GABPA)	binding signal (ERG)	binding signal (ELF1)	binding signal (EHF)	binding signal (SPI1)	binding signal (SPIB)	binding signal (ELK3)	binding signal (FEV)	binding signal (ETV5)	binding signal (SPIC)	binding signal (ELF4)	binding signal (ELK4)	binding signal (ETV2)	binding signal (ELF3)	binding signal (ETV1)
GGTTTG	1.18 fold enrichment (6-mer frequency, TF over GST control)	1.15 fold enrichment (6-mer frequency, TF over GST control)	1.24 fold enrichment (6-mer frequency, TF over GST control)	1.13 fold enrichment (6-mer frequency, TF over GST control)	1.19 fold enrichment (6-mer frequency, TF over GST control)	1.22 fold enrichment (6-mer frequency, TF over GST control)	1.06 fold enrichment (6-mer frequency, TF over GST control)	1.01 fold enrichment (6-mer frequency, TF over GST control)	1.2 fold enrichment (6-mer frequency, TF over GST control)	1.12 fold enrichment (6-mer frequency, TF over GST control)	1.02 fold enrichment (6-mer frequency, TF over GST control)	1.27 fold enrichment (6-mer frequency, TF over GST control)	1.12 fold enrichment (6-mer frequency, TF over GST control)	1.26 fold enrichment (6-mer frequency, TF over GST control)	1.05 fold enrichment (6-mer frequency, TF over GST control)	1.09 fold enrichment (6-mer frequency, TF over GST control)	1.14 fold enrichment (6-mer frequency, TF over GST control)
TGCCCT	1.21 fold enrichment (6-mer frequency, TF over GST control)	1.25 fold enrichment (6-mer frequency, TF over GST control)	1.21 fold enrichment (6-mer frequency, TF over GST control)	1.09 fold enrichment (6-mer frequency, TF over GST control)	1.25 fold enrichment (6-mer frequency, TF over GST control)	1.12 fold enrichment (6-mer frequency, TF over GST control)	1.15 fold enrichment (6-mer frequency, TF over GST control)	1.16 fold enrichment (6-mer frequency, TF over GST control)	1.07 fold enrichment (6-mer frequency, TF over GST control)	1.18 fold enrichment (6-mer frequency, TF over GST control)	1.11 fold enrichment (6-mer frequency, TF over GST control)	1.2 fold enrichment (6-mer frequency, TF over GST control)	1.12 fold enrichment (6-mer frequency, TF over GST control)	1.25 fold enrichment (6-mer frequency, TF over GST control)	1.13 fold enrichment (6-mer frequency, TF over GST control)	1.27 fold enrichment (6-mer frequency, TF over GST control)	1.08 fold enrichment (6-mer frequency, TF over GST control)
GCTGTT	1.04 fold enrichment (6-mer frequency, TF over GST control)	1.07 fold enrichment (6-mer frequency, TF over GST control)	1.12 fold enrichment (6-mer frequency, TF over GST control)	1.11 fold enrichment (6-mer frequency, TF over GST control)	1.1 fold enrichment (6-mer frequency, TF over GST control)	1.07 fold enrichment (6-mer frequency, TF over GST control)	1.06 fold enrichment (6-mer frequency, TF over GST control)	1.03 fold enrichment (6-mer frequency, TF over GST control)	1.04 fold enrichment (6-mer frequency, TF over GST control)	1.16 fold enrichment (6-mer frequency, TF over GST control)	1.07 fold enrichment (6-mer frequency, TF over GST control)	1.25 fold enrichment (6-mer frequency, TF over GST control)	1.18 fold enrichment (6-mer frequency, TF over GST control)	1.24 fold enrichment (6-mer frequency, TF over GST control)	1.1 fold enrichment (6-mer frequency, TF over GST control)	1.17 fold enrichment (6-mer frequency, TF over GST control)	1.21 fold enrichment (6-mer frequency, TF over GST control)
